High-throughput results from PubChem.
This is one part of a sample in which hits are shown more often than they occur.
Pf Dd2 growth: Plasmodium falciparum Dd2 growth inhibition | P. falciparum Dd2 growth, SYBR Green, 72 h | Potency, µM (series often up to 28.9 µM), for the others: at the highest dose activity, negative = inhibition, actives largely listed as inhibitors | 4.3% of 120,000 active | AID 1347417; active = well fitted inhibition curve with a large enough effect;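 also: plate controls were DMSO vehicle for no effect and reference drug for full effect; nearly all actives have a fitted effect of over 65% in size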
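Readout: SYBR Green fluorescence, 485 nm excitation, 535 nm emission, after ~16 h lysis at 37C. Before that, Dd2-infected red cells (2.5% hematocrit) grew 72 h with compound, 29 uM top final concentration.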
* = called active by the depositor; i = inactive; [ ] = remark or other dose. Potency is read from the fitted curve at half-maximal effect.

SMILES	Pf Dd2 growth
CC(C)CCC(=O)N1C[C@@H]2CCCN3CCC[C@@H]([C@H]23)[C@H]1CCCC(=O)N1CCOCC1	-26%
CCCS(=O)(=O)N1CCC(CC(=O)NCc2ccccc2)C1 (stereo unspecified)	i
COc1ccc(OCc2nc(C)c(CCO)c(=O)n2CC(=O)Nc2ccc(OC)c(OC)c2)cc1	-8%
O=C(Cc1cccc(F)c1)NCCC1CCN(C(=O)Nc2ccccc2F)CC1	-19%
OC1CCOC2(CCN(Cc3ccc[nH]3)CC2)C1 (stereo unspecified)	5%
COC(=O)c1ccc2c(=O)n(CCCCCC(=O)N3CCN(c4cc(Cl)ccc4C)CC3)c(=O)[nH]c2c1	10µM*
O=C(CCCn1c(=O)[nH]c2ccc(Br)cc2c1=O)N1CCN(c2cccc(Cl)c2)CC1	i
COCCCNC(=O)C1c2ccccc2CC(=O)N1Cc1ccccc1 (stereo unspecified)	-6%
Cc1ccc(CSc2nc3cccnc3n2Cc2ccc(C(=O)NC3CCCCC3)cc2)cc1	-16%
CC(=O)N1CCN(C(=O)C[C@@H]2c3nc(NC(=O)C(C)(C)C)sc3C[C@@H]3[C@](C)(CO)[C@H](O)CC[C@]32C)CC1	-14%
COCCN1C(=O)c2ccccc2C(C(=O)NCCCOC(C)C)C12CCCCC2 (stereo unspecified)	-7%
CCOc1ccccc1C(=O)N1CCN(c2cc(-c3cccs3)[nH]n2)CC1	i
CC1CCC(NC(=O)c2ccc3c(c2)N(Cc2cccc(Cl)c2)C(=O)c2ccccc2S3(=O)=O)CC1 (stereo unspecified)	11µM*
O=C(Nc1ccc([C@H]2OCC(=O)N(C3CCOCC3)[C@@H]2CO)cc1)C1CCOCC1	21%[44.1 µM]
COc1cccc(Nc2cc(-c3cccs3)nc3c(C)noc23)c1	i
Cn1cc(C#N)cc1C(=O)N1CCC2(CCC(=O)N(CCc3cnc[nH]3)C2)CC1	21%
Cn1c(=O)c2c(nc(SCC(=O)Nc3ccc(F)cc3F)n2Cc2ccccc2)n(C)c1=O	-11%
Cc1cccc(OCc2ccc(-c3nc(C#N)c(NCc4cccnc4)o3)o2)c1	7.9µM*
Cc1ccc([C@H]2CN(C(=O)CCc3c(C)nc4ncnn4c3C)C[C@@H]2N)o1	-9%
Cc1c(C(=O)N2CCCC(CCc3ccc(F)cc3)C2)cnc2cc(=O)[nH]n12 (stereo unspecified)	-28%
COCCOc1cc(C)c2c(c1C)C[C@H](C(C)C(=O)N1CCC(O)CC1)CC2 (stereo partly specified)	-5%[44.1 µM]
COc1cc(CN2CCC([C@@H]3CNC[C@H]3CO)CC2)cc(OC)c1	19%
COc1ccc(C2(C(=O)N3CCC(Cc4ccccc4)CC3)CCOCC2)cc1	-14%
CCC(=O)N1CCCN(S(C)(=O)=O)c2ccccc21	-4%
COc1ccc(-c2noc(-c3cccn3CC(=O)N3CCN(c4ccccc4OC)CC3)n2)cc1F	-23%
SMILES	Pf Dd2 growth
Cc1ccc(S(=O)(=O)c2c(Nc3ccccc3)sc(C(=O)c3ccc4c(c3)OCO4)c2N)cc1	13µM*
O=C1NCCCCCCN(Cc2ccncc2)[C@@H]2CN(S(=O)(=O)Cc3cccc(F)c3)CC[C@H]12	8.9µM*
C=CCN1CC(C(=O)N2CCN(Cc3ccccc3C#N)CC2)CC1=O (stereo unspecified)	-2%
CCOC(=O)c1ccc(N2C(=O)c3[nH]nc(-c4ccc(C)cc4)c3C2c2cccs2)cc1 (stereo unspecified)	11µM*
COc1ccc(-c2[nH]nc3ncc(-c4ccc(C)cc4)nc23)cc1F	13µM*
COc1ccc(C[C@H](NC(=O)C2=C[C@@H](NC(=O)Nc3ccc(OC(F)(F)F)cc3)[C@@H](O)[C@H](O)C2)C(N)=O)cc1	14%
Cc1cccc(C(=O)N2CCC(Oc3ccccc3F)(C(=O)O)CC2)c1	-7%
Cn1cc(CN2C[C@H](C(=O)Nc3cccc(F)c3)C[C@H]2c2cccc(C(F)(F)F)c2)cn1	-11%
COc1cccc(C(=O)Nc2nc3nc(-c4ccccc4)cc(=O)n3[nH]2)c1	21%
COc1cc(CNC(=O)c2nc3nc(-c4ccccc4)c(Cl)cc3n2C)cc(OC)c1	8.9µM*
O=C(c1ccncc1)N1CC[C@H]2COC(=O)N2c2cc(F)ccc2C1	18%[44.1 µM]
CC(C)Cc1cc(Cn2cc(-c3cncnc3)nn2)no1	6%
O=C(c1ccc(F)c(Cl)c1)N1CCCC2(C1)NC(=O)N(Cc1ccccc1)C2=O (stereo unspecified)	-24%
O=C(CN1C(=O)NC2(CCS(=O)(=O)CC2)C1=O)Nc1ccc(Cl)cc1F	9%
CC(=O)Nc1ccc(CNC[C@H]2Cn3c(-c4ccc(F)cc4)cnc3CO2)cc1	-41%[44.1 µM]
Cc1ccc(N(CC(=O)Nc2ccc(C)c(F)c2)S(=O)(=O)c2c(C)n[nH]c2C)cc1	8.9µM*
Cc1ccc(NC(=O)c2cc3c(-c4ccccc4)nn(-c4ccccc4)c3s2)cc1	2.8µM*
COc1ccc(CCNC(=O)C2CCN(S(=O)(=O)c3c(C)noc3/C=C/c3ccc(C)cc3)CC2)cc1OC	-5%
COCc1cc(C[C@@H]2C[C@H](NC(=O)CC(C)(C)C)C2(C)C)no1	-17%[44.1 µM]
COCC1CN(C(C)=O)CC12CCN(Cc1ccc3[nH]ccc3c1)CC2 (stereo unspecified)	9%
COc1ccc(Nc2cc(C(=O)NCCCN(C)Cc3ccccc3)c3ccccc3n2)c(OC)c1	17%
O=C1COc2ccc(-c3ccsc3)nc2CN1Cc1ccccc1	-5%[44.1 µM]
CN1CCc2nc3sc(C(=O)c4ccc(F)cc4)c(N)c3cc2C1	-7%
O=C(c1ccc(F)cc1)c1cn(Cc2ccccc2F)c2cc3c(cc2c1=O)OCCO3	61%[5.79 µM]
CCN(CC)Cc1cnc2c(C(=O)N(C)Cc3ccccc3C)cnn2c1	-3%
SMILES	Pf Dd2 growth
Cc1cc(C(F)(F)F)nc(CCNC(=O)c2ccc3ncccc3c2)n1	-15%
COc1ccc(C(=O)N2CCC3(CC2)CNC(=O)c2ccccc2O3)cc1	-16%
O=C(COc1ccc(F)cc1)N1CCCC(c2noc(COc3ccccc3)n2)C1 (stereo unspecified)	6.3µM*
CCc1cc(=O)n(CC(=O)Nc2ccc(F)c(Cl)c2)c(N2CCOCC2)n1	i
O=C(NC1CCOCC1)c1ccc2c(c1)OCCN(c1ccccc1)C2	i
COc1ccc(-c2ccnc3ncnn23)c(F)c1	2%
Nc1c(C(=O)c2ccc(F)cc2)sc(Nc2ccccc2F)c1S(=O)(=O)c1ccc(Br)cc1	11µM*
CC(C)(C)CC(=O)Nc1ccc([C@H]2OCC(=O)N(CCN)[C@@H]2CO)cc1	-14%[44.1 µM]
CCCN(CCC)CCCNC(=O)Cn1ncc2c3ccccc3n(Cc3ccccc3F)c2c1=O	5µM*
Cn1cc([C@@H](NC(=O)CCc2ccc3c(c2)OCO3)C2CC(O)C2)cn1 (stereo partly specified)	-13%
CCOCCn1nc(C)cc1C(=O)N1CCC2(CC(=O)NC2=O)C1 (stereo unspecified)	5%
COCCN1Cc2[nH]nc(-c3cccc(COC)c3)c2CC1=O	-25%[44.1 µM]
CN(Cc1ccccc1)Cc1nnc(C(=O)N2CCC[C@@H]2c2ccc(Br)cc2)n1Cc1ccccc1	i
COc1cc(C2c3c(-c4ccccc4O)n[nH]c3C(=O)N2Cc2ccncc2)ccc1O (stereo unspecified)	-5%
CC(=O)N(C1CCOCC1)C1CCN(C(=O)Nc2ccccc2)CC1	-49%
CC(=O)c1cccc(NC(=O)Nc2cc3c(cc2N2CCCC2)n(C)c(=O)n3C)c1	i
CCOC(=O)c1cc(-c2ccc(C)cc2)n(CCCC(=O)Nc2cc(C)ccc2C)c1	11µM*
